Measured values reported in PubChem BioAssay (Tox21).
Records with an inconclusive call do not appear. Activity calls are given as the source filed them. Unless noted, calls come from the whole dose curve; as a rule, active = well fitted curve in the direction sought with a large enough effect in the repeat runs; inconclusive = weak or mixed curves; inactive = no such curve, though single readings can be large; an effect the other way counts as inactive or inconclusive.

Tests used:
[1] = qHTS assay to identify small molecule antagonists of the estrogen related receptor (ERR) signaling pathway from Tox21 library - cell viability counter screen (AID 1224834); note: nearly all actives have a fitted effect of over 30% in size; note: potency is the fitted concentration of half-maximal effect
Procedure, shortened: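 CellTiter-Fluor fluorescence measured; ERR cells; 17.5 h compound incubation at 37 C; 30 min reagent step.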

[2] = molecular target: Luciferin 4-monooxygenase (Photinus pyralis) (UniProt P08659); assay: qHTS assay to identify small molecule inhibitors of firefly luciferase (AID 1224835); note: nearly all actives have a fitted effect of over 25% in size; note: potency is the fitted concentration of half-maximal effect; for activity change, negative = inhibition: series mostly up to about 120 µM
Chain of Luciferin 4-monooxygenase (Photinus pyralis) (P08659 whole entry, looked up): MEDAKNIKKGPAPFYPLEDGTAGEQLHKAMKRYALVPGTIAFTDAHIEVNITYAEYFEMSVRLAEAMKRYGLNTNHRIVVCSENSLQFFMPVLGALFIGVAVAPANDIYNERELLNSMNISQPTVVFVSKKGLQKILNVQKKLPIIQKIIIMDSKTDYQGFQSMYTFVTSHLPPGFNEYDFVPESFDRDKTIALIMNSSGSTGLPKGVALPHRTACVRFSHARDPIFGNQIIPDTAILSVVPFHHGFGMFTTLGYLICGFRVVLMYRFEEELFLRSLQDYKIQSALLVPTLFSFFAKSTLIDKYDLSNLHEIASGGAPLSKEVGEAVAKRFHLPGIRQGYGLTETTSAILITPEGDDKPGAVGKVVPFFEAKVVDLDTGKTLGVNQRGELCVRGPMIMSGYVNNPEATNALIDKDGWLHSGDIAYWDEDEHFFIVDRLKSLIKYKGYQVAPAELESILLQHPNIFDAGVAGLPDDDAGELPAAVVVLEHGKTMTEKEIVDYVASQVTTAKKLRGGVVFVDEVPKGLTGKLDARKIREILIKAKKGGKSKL
Procedure, shortened: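 Biochemical qHTS: compounds run as interplate titrations against purified firefly enzyme, with D-luciferin and ATP each at its KM concentration. Light output recorded by CCD imaging.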

[3] = qHTS assay to identify small molecule agonists of the constitutive androstane receptor (CAR) signaling pathway - cell viability counter screen (AID 1224836); note: series mostly up to about 92 µM; nearly all actives have a fitted effect of over 45% in size
Procedure, shortened: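 Cell viability multiplexed with the CAR agonist screen: CellTiter-Fluor fluorescence after 23 hr at 37 C. HepG2-CYP2B6-hCAR cells got compounds at 15 concentrations with PK11195 at 0.75 uM final.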

[4] = qHTS assay to identify small molecule antagonists of the constitutive androstane receptor (CAR) signaling pathway - cell viability counter screen (AID 1224837); note: series mostly up to about 92 µM; nearly all actives have a fitted effect of over 45% in size
Procedure, shortened: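 Using CellTiter-Fluor, viability is scored in HepG2 cells stably carrying hCAR and a 2.2kb CYP2B6 reporter after 23 hr compound exposure across 15 concentrations, with CITCO present at 50 nM.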

[5] = qHTS assay to identify small molecule antagonists of the estrogen related receptor signaling pathway with the pleiotropic PPARgamma coactivator (PGC) from Tox21 10K library - cell viability counter screen (AID 1224840; active = well fitted cell-killing curve with a large enough effect in the repeat runs, not every such curve was filed as active; note: nearly all actives have a fitted effect of over 40% in size)
Procedure, shortened: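 Here the PGC/ERR cells serve as a cytotoxicity control: they are exposed to compounds for 17.5 hours at 37 C, and live-cell signal is quantified using CellTiter-Fluor fluorescence.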

[6] = qHTS assay to identify small molecule antagonists of the estrogen related receptor signaling pathway with the pleiotropic PPARgamma coactivator (PGC) from Tox21 10K library (AID 1224841; call rule not given here; note: series mostly up to about 92 µM; actives are mostly falling curves and most rising ones were filed inactive; nearly all actives have a fitted effect of over 50% in size)
Procedure, shortened: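 Each well held 2,000 PGC/ERR cells, pre-incubated six hours (37 C, 5% CO2). Test substances in DMSO were added by pin tool and left for 18 h at 37 C before luciferase detection by One-Glo.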

[7] = molecular target: Nuclear receptor subfamily 1 group I member 3 (Homo sapiens) (UniProt Q14994); assay: qHTS assay to identify small molecule agonists of the constitutive androstane receptor (CAR) signaling pathway (AID 1224839);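 note: HepG2 cells stably carrying human CAR and a CYP2B6 luciferase reporter; series mostly up to about 92 µM; nearly all actives have a fitted effect of over 15% in size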
Chain of Nuclear receptor subfamily 1 group I member 3 (Homo sapiens) (Q14994 whole entry, looked up): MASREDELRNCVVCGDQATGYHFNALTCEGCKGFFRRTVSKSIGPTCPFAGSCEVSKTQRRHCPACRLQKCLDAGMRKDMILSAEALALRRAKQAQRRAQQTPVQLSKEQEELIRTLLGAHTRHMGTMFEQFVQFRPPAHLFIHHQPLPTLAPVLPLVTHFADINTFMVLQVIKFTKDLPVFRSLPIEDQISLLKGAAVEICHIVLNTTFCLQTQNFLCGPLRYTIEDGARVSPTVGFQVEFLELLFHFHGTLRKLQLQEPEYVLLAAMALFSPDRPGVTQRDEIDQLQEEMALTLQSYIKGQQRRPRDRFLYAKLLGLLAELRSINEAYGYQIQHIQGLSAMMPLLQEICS
Procedure, shortened: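 Luminescent ONE-Glo read-out after 24 hr, 37 C exposure of double-stable HepG2-CYP2B6-hCAR reporter cells to a 15-point compound series, in the presence of 0.75 uM PK11195 (final).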

[8] = qHTS assay to identify small molecule agonists of the estrogen related receptor signaling pathway with the pleiotropic PPARgamma coactivator (PGC) from Tox21 10K library (AID 1224842); note: nearly all actives have a fitted effect of over 15% in size
Procedure, shortened: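 PGC/ERR reporter cell line, 2,000 cells per well, incubated 6 h at 37 C before 23 nL compound in DMSO was added. After 18 h at 37 C, One-Glo luminescence read following 30 min at room temperature.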

[9] = molecular target: Thyrotropin receptor (Homo sapiens) (UniProt P16473); assay: qHTS assay to identify small molecule agonists of the thyroid stimulating hormone receptor (TSHR) signaling pathway (AID 1224843; calls by dose curve; note: nearly all actives have a fitted effect of over 45% in size)
Chain of Thyrotropin receptor (Homo sapiens) (P16473 whole entry, looked up): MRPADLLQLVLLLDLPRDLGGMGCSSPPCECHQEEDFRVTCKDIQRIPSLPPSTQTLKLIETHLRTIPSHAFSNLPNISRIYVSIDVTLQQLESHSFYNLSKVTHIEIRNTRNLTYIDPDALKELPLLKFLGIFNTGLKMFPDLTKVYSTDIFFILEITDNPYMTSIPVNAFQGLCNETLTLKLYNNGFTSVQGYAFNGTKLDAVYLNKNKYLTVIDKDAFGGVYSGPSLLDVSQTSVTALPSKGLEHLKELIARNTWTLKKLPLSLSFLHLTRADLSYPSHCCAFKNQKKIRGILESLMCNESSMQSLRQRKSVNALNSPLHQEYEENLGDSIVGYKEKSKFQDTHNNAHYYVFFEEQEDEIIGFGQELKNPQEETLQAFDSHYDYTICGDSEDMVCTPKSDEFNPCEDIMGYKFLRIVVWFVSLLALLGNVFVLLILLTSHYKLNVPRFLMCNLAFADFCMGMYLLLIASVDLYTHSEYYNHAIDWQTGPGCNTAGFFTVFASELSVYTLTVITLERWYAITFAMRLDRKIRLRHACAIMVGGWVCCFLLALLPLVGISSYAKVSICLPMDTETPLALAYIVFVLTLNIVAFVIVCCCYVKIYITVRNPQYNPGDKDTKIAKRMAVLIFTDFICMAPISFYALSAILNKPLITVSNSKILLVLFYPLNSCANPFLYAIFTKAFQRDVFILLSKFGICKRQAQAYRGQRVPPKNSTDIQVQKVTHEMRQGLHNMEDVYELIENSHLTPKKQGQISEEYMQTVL
Procedure, shortened: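 TSHR-HEK293 cells in agonist mode, 30 min room-temperature step, then cAMP measured by competitive HTRF (cAMP-d2 with anti-cAMP cryptate) after 1 h at room temperature. Tested at 15 concentrations in triplicate.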
% is set by controls: 0 for no effect and ±100 for the full control effect.

Nc1nc(N)c(-c2ccccc2)s1
inactive: Potency [1] | Potency [2] | Potency [3] | Potency [4] | Potency [5] | Potency [6]

O=C(O)C1CCC(C(=O)O)CC1 (stereo unspecified)
inactive: Potency [1] | Potency [2] | Potency [3] | Potency [4] | Potency [7] | Potency [5] | Potency [6] | Potency [8] | Potency [9]

O=C(O)Cc1sc(-c2ccccc2)nc1-c1ccc(Cl)cc1
inactive: Potency [1] | Potency [2] | Potency [3] | Potency [4] | Potency [5] | Potency [6] | Potency [8] | Potency [9]

O=C(O)COC(=O)Cc1ccccc1Nc1c(Cl)cccc1Cl
inactive: Potency [1] | Potency [2] | Potency [3] | Potency [4] | Potency [5] | Potency [6] | Potency [9]

COC(=O)CSc1cc(N=c2sc(=O)n3n2CCCC3)c(F)cc1Cl
inactive: Potency [1] | Potency [2] | Potency [3] | Potency [4] | Potency [7] | Potency [5] | Potency [9]

Nc1ccc(C(=O)N2CC3CC(CN(Cc4ccccc4)C3)C2)cc1
inactive: Potency [1] | Potency [2] | Potency [3] | Potency [4] | Potency [7] | Potency [5] | Potency [9]

CCCCCCCCN(C)C
inactive: Potency [1] | Potency [2] | Potency [3] | Potency [4] | Potency [5] | Potency [6] | Potency [8] | Potency [9]

COc1cc(C(C)(C)C)c(O)c(C(C)(C)C)c1
inactive: Potency [1] | Potency [2] | Potency [3] | Potency [4] | Potency [5] | Potency [6]

NCCCOCCOCCOCCCN
inactive: Potency [1] | Potency [2] | Potency [3] | Potency [4] | Potency [7] | Potency [5] | Potency [9]

CCCCCC(CO)CCC (stereo unspecified)
inactive: Potency [1] | Potency [2] | Potency [3] | Potency [4] | Potency [5] | Potency [6] | Potency [9]

O=C(/C=C/c1ccc(O)c(O)c1)O[C@@H]1C[C@](O)(C(=O)O)C[C@@H](O)[C@H]1O
inactive: Potency [1] | Potency [2] | Potency [3] | Potency [4] | Potency [5]

CC[C@H](C)[C@H](N)C(=O)O
inactive: Potency [1] | Potency [2] | Potency [3] | Potency [4] | Potency [7] | Potency [6] | Potency [8] | Potency [9]

O=C1CCCCCO1
inactive: Potency [1] | Potency [2] | Potency [3] | Potency [4] | Potency [7] | Potency [5] | Potency [9]

CCCc1ccccc1
inactive: Potency [1] | Potency [2] | Potency [3] | Potency [4] | Potency [7] | Potency [5] | Potency [6] | Potency [9]

CC(C)(C)c1ccc(OCC2CO2)cc1 (stereo unspecified)
active: Potency [2] 32.4 µM
inactive: Potency [1] | Potency [3] | Potency [4] | Potency [5] | Potency [6] | Potency [9]

CC(=O)/C=C/C1C(C)=CCCC1(C)C (stereo unspecified)
inactive: Potency [1] | Potency [2] | Potency [3] | Potency [4] | Potency [5]

CC(C)(C)C1CCCCC1O (stereo unspecified)
inactive: Potency [1] | Potency [2] | Potency [3] | Potency [4] | Potency [7] | Potency [5] | Potency [9]

O=C(NN1CCCC1)NS(=O)(=O)c1ccc(Cl)cc1
inactive: Potency [1] | Potency [2] | Potency [3] | Potency [4] | Potency [7] | Potency [5] | Potency [6] | Potency [9]

CCCCCCCCCC(=O)OCC
inactive: Potency [1] | Potency [2] | Potency [3] | Potency [4] | Potency [7] | Potency [9]

CCCCOC(=O)/C=C\C(=O)OCCCC
inactive: Potency [1] | Potency [2] | Potency [3] | Potency [4] | Potency [7] | Potency [5] | Potency [6] | Potency [9]

C[Si](C)O[Si](C)(C)O[Si](C)(C)O[Si](C)C
inactive: Potency [1] | Potency [2] | Potency [3] | Potency [4] | Potency [5] | Potency [9]

O=C(O)c1cn(C2CC2)c2cc(Cl)c(F)cc2c1=O
inactive: Potency [1] | Potency [2] | Potency [3] | Potency [4] | Potency [7] | Potency [5] | Potency [9]

Cc1ccc(C(N)=O)cc1N
inactive: Potency [1] | Potency [2] | Potency [3] | Potency [4] | Potency [5] | Potency [6] | Potency [9]

Cc1cc(NC(=O)C(=O)O)cc(C)c1Oc1ccc(O)c2c1CCC2
inactive: Potency [1] | Potency [3] | Potency [4] | Potency [7] | Potency [5] | Potency [6]
active: Potency [2] 35.6 µM

Cc1cccc(C(C)(C)C)c1O
inactive: Potency [1] | Potency [2] | Potency [3] | Potency [4] | Potency [7] | Potency [5]

Cc1c(Cn2ccnc2)c2ccccc2n1CCC(=O)O
inactive: Potency [1] | Potency [2] | Potency [3] | Potency [4] | Potency [5] | Potency [9]

CCOC(=O)[C@H](CCc1ccccc1)N[C@H]1CCc2ccccc2N(CC(=O)O)C1=O
active: Potency [1] 26.6 µM
inactive: Potency [2] | Potency [3] | Potency [4] | Potency [7] | Potency [9]

Cn1c(NCCN(CCO)CCCc2ccc([N+](=O)[O-])cc2)cc(=O)n(C)c1=O
inactive: Potency [1] | Potency [2] | Potency [3] | Potency [4] | Potency [5] | Potency [6] | Potency [8] | Potency [9]

O=C(Nc1ccccc1)OCC(CN1CCCCC1)OC(=O)Nc1ccccc1 (stereo unspecified)
inactive: Potency [1] | Potency [2] | Potency [3] | Potency [4] | Potency [7] | Potency [9]

CCOC(=O)C1=NN(c2ccccc2)C(=O)C1
inactive: Potency [1] | Potency [2] | Potency [3] | Potency [4] | Potency [5] | Potency [9]

CNCC[C@@H](Oc1ccccc1C)c1ccccc1
inactive: Potency [1] | Potency [2] | Potency [3] | Potency [4] | Potency [7] | Potency [8] | Potency [9]

O=C(CCN1CCN2CCCC2C1)N1c2ccccc2Sc2ccc(Cl)cc21 (stereo unspecified)
inactive: viability change, negative = cytotoxic [1] -8.93% [at 19 µM] | activity change, negative = inhibition [2] -1.42% [at 23.6 µM] | viability change, negative = cytotoxic [3] -17% [at 19 µM] | activity change, negative = cytotoxicity [4] -18.2% [at 19 µM] | viability change, negative = cytotoxic [5] -1.3% [at 19 µM] | activity, negative = inhibition [6] -25.1% [at 19 µM] | activation [8] -6.92% [at 19 µM] | activation [9] -2.43% [at 19 µM]
